In the supplement of paper PMC11732987, “Enantioselective OTUD7B fragment discovery through chemoproteomics screening and high-throughput optimisation” (Communications Chemistry, 2025):

What was measured:
Test in all cases: log2 ratio of Biotin-Ahx-Ub-VS probe labelling (fragment/DMSO); higher = less target engagement (more negative = stronger competition), active = hit call of the paper (q ≤ 0.05, log2 ratio ≤ -1)
Conditions in all cases: compound concentration: 200 uM; treatment time: 3 h
[1] = molecular target: USP9X (UniProt Q93008)
USP9X, sequence (Q93008 whole entry, the tested form may be a part): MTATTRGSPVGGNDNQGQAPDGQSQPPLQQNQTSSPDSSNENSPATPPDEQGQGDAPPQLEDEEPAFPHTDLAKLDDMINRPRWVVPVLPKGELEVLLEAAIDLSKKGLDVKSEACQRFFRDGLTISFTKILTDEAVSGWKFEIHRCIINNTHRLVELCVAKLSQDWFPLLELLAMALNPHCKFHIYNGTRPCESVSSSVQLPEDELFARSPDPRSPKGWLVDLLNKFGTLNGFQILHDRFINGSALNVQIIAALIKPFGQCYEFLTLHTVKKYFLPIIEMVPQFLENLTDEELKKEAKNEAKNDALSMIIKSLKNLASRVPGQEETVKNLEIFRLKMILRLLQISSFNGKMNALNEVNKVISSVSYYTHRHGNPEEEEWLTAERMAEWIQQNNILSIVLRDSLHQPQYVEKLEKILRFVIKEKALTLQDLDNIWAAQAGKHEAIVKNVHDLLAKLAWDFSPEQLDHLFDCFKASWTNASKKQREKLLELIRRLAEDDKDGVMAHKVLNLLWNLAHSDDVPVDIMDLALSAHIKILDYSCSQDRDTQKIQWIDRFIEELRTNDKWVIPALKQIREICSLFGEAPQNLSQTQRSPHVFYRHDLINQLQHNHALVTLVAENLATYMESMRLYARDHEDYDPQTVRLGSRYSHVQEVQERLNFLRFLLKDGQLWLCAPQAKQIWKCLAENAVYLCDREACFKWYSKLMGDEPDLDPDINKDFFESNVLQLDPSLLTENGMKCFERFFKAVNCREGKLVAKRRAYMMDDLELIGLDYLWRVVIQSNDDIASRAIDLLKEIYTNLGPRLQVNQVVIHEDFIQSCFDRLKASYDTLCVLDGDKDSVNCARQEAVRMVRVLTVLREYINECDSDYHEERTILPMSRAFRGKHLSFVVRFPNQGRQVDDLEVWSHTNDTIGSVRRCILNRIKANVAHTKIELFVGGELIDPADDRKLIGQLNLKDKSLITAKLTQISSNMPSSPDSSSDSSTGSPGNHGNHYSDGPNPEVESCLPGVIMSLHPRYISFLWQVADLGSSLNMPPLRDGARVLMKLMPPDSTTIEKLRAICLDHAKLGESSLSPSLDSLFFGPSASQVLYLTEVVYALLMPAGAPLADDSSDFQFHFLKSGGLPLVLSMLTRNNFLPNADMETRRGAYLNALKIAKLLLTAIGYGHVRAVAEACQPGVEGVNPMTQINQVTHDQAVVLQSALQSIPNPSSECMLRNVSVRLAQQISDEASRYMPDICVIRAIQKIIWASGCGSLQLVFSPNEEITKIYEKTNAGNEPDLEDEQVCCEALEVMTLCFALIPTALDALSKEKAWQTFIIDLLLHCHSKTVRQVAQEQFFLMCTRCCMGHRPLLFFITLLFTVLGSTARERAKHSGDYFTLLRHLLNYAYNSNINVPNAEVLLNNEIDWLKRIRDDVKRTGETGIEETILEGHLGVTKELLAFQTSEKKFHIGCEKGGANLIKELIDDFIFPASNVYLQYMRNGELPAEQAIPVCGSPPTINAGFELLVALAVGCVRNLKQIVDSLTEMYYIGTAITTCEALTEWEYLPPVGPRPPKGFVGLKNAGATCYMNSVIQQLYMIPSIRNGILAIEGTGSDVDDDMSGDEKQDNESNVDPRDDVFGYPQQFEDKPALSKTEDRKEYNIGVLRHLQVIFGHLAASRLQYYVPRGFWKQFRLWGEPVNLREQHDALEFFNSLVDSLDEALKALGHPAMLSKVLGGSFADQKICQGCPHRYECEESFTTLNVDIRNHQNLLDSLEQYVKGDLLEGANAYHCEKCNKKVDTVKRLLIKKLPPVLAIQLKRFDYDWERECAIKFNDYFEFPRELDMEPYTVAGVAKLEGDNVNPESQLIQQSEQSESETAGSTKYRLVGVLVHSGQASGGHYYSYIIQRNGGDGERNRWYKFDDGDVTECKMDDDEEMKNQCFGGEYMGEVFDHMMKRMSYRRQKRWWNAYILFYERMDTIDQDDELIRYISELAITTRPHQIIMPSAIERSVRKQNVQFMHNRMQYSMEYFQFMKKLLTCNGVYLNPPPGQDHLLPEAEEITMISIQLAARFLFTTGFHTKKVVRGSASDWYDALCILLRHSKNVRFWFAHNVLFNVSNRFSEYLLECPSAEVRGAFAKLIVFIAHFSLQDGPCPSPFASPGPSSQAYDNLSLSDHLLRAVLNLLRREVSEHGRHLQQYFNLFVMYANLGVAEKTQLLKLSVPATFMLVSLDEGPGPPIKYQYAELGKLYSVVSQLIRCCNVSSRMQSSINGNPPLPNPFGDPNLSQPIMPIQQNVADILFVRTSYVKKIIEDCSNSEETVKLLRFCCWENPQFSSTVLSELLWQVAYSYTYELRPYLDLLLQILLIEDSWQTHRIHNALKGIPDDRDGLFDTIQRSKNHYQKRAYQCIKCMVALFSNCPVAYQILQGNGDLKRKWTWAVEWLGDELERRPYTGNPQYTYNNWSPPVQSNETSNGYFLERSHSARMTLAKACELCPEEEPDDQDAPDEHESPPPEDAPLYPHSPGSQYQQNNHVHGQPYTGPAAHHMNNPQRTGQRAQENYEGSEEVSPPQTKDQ
How it was run: (§1)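 HEK293T lysate in Tris/CHAPS/IGEPAL buffer with protease inhibitors (495 µg per sample) was given fragment at 200 µM or vehicle for 3 h, in triplicate. It then received Biotin-Ahx-Ub-VS at 0.5 µM final for 1 h. Labelled DUBs were NeutrAvidin-enriched, digested with LysC and trypsin, and run by diaPASEF LC-MS/MS. Values are average log2 fragment/vehicle ratios by unpaired t-test on global-median-normalised Spectronaut quantities of proteins with ≥2 unique peptides.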

[2] = molecular target: UniProt O00487
UniProt O00487, sequence (O00487 whole entry): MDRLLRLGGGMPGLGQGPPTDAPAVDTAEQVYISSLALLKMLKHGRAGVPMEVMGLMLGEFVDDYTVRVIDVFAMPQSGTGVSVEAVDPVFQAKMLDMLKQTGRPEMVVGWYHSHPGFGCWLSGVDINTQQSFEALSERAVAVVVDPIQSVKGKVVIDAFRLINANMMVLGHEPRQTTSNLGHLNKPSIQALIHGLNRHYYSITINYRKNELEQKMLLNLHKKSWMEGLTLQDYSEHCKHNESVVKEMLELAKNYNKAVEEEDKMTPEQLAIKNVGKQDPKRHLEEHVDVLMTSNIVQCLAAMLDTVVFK
How it was run: as §1

[3] = molecular target: UniProt O00507
How it was run: as §1

[4] = molecular target: UniProt P51784
UniProt P51784, sequence (P51784 whole entry): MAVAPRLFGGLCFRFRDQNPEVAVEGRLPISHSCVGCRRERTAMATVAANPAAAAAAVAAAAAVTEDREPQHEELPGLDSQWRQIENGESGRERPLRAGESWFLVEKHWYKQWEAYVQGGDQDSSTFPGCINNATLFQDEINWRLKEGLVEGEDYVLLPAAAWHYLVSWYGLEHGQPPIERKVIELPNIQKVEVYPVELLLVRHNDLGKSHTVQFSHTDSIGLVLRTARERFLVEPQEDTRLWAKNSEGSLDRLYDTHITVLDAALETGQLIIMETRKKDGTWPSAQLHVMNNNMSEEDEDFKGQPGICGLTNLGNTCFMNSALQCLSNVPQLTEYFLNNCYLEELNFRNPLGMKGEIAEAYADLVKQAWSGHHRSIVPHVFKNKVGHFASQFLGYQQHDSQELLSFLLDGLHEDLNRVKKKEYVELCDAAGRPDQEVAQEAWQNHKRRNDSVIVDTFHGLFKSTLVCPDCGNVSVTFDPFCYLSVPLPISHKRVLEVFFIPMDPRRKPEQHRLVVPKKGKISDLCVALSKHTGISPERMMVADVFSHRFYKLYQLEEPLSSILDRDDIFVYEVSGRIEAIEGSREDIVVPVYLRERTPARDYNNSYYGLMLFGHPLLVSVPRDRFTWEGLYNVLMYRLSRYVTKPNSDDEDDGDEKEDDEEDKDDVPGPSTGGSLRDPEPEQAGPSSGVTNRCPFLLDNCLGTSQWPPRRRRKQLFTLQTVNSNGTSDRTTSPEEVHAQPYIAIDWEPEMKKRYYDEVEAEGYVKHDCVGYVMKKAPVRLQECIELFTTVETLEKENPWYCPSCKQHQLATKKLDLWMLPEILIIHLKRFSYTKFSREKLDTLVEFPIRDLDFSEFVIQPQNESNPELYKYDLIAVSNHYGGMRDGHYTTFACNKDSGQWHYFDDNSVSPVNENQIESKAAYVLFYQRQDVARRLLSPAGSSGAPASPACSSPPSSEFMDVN
How it was run: as §1

[5] = molecular target: T1, UniProt Q5T2D3
T1 sequence (whole entry): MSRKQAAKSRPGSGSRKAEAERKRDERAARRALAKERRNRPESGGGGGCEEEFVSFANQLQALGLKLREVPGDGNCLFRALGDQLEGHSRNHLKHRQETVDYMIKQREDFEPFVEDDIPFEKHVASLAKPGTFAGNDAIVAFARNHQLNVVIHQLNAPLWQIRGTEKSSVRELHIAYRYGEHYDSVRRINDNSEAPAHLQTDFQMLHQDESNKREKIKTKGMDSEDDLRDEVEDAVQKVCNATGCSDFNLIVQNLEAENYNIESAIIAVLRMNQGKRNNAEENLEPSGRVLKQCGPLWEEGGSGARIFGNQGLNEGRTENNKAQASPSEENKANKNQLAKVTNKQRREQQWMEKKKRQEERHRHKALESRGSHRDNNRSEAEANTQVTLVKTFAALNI
How it was run: as §1

[6] = molecular target: T2, UniProt Q8TE49
T2 sequence (whole entry): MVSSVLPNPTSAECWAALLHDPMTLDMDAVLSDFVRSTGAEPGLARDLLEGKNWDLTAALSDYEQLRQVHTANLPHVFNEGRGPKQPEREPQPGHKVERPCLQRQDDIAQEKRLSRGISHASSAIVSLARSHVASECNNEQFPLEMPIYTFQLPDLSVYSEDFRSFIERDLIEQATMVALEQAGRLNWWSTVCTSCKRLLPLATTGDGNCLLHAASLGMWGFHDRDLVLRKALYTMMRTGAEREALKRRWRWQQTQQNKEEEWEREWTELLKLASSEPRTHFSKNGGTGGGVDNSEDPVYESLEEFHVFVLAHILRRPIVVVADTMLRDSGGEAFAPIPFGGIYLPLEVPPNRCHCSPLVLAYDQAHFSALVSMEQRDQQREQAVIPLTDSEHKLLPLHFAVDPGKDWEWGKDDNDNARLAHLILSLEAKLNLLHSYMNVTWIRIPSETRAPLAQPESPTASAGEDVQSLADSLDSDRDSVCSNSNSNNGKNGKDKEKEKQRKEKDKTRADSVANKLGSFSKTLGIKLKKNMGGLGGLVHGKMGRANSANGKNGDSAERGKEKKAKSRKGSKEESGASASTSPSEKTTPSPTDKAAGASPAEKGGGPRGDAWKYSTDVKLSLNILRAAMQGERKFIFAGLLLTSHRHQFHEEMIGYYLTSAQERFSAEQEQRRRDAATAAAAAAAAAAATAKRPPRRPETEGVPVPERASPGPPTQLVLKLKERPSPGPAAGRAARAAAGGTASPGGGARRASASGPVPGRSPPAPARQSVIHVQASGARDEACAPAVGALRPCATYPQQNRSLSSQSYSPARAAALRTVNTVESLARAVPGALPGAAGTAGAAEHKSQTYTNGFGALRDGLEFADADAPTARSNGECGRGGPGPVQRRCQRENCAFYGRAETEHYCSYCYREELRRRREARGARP
How it was run: as §1

[7] = molecular target: T3, UniProt Q9P2H5
T3 sequence (whole entry): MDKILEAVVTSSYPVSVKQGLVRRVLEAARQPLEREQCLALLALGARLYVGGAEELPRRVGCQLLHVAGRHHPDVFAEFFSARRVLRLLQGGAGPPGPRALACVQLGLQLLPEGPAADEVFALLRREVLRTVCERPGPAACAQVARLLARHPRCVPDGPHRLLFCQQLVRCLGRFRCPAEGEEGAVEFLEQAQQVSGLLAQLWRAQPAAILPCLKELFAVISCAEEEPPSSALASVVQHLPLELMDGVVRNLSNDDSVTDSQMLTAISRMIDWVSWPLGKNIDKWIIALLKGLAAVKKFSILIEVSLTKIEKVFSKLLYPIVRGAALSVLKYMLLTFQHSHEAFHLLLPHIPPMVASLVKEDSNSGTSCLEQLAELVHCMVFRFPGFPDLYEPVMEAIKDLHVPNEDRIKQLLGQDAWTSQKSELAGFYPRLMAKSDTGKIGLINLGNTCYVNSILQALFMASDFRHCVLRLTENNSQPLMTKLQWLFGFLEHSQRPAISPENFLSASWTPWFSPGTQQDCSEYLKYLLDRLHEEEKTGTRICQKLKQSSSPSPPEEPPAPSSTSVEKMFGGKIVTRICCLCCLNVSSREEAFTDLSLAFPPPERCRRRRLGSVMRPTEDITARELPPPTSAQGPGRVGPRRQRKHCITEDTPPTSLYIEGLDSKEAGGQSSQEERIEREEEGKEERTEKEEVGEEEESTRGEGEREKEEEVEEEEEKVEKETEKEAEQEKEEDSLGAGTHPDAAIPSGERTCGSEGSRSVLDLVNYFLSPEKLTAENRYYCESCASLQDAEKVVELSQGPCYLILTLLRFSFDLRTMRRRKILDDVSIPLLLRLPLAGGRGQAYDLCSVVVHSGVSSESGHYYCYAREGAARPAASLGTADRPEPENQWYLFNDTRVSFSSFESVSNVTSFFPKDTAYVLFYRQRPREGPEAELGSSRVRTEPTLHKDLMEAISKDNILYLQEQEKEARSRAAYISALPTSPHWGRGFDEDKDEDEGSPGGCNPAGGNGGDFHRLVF
How it was run: as §1

[8] = molecular target: T4, UniProt Q9UGI0
T4 sequence (whole entry): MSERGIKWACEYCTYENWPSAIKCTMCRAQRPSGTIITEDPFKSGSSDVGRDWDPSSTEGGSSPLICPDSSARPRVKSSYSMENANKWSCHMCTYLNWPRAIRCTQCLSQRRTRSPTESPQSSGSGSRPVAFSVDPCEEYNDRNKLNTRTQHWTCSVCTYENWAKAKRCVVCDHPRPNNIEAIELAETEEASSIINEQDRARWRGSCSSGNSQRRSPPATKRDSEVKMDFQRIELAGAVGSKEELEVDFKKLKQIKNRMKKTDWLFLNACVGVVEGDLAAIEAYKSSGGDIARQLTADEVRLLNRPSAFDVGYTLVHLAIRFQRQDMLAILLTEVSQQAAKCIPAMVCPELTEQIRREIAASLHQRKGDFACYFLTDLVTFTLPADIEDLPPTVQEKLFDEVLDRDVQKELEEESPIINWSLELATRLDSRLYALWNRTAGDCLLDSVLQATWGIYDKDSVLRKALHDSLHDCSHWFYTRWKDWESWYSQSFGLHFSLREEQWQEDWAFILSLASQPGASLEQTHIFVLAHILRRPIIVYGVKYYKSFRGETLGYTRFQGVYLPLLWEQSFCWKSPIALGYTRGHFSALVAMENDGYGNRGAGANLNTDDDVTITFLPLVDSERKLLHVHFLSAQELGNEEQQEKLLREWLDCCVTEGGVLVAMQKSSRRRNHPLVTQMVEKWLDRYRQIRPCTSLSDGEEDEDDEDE
How it was run: as §1

[9] = molecular target: T5, YOD1 (UniProt Q5VVQ6)
T5 sequence (whole entry): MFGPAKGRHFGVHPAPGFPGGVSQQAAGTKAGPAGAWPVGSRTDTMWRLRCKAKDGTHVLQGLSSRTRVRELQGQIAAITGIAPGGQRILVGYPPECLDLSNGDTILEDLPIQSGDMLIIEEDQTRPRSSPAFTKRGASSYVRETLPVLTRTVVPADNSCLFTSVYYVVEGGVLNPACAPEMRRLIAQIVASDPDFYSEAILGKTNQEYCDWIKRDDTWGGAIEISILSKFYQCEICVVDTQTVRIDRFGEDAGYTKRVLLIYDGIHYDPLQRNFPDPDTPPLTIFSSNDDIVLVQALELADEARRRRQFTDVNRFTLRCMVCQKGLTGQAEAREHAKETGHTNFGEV
How it was run: as §1

Measured: log2 ratio of Biotin-Ahx-Ub-VS probe labelling

CN(Cc1nc2ccccc2[nH]1)C(=O)CCl.Cl
inactive: [1] -0.057 | [2] -0.00224 | [3] -0.702 | [4] 0.00766 | [5] -0.19 | [6] -0.268 | [7] 0.121 | [8] -0.937 | [9] 0.0427
